Screens deposited in PubChem by National Center for Advancing Translational Sciences (NCATS).
The list is not random: actives were taken first. Their share in the collection is about 4.3%.
GLP-1R inv ag: inverse agonists of human GLP-1 receptor; P43220; HEK293 GLP-1R CRE-luciferase, luminescence, 24 h; GLP-1R form is constitutively active; Potency, µM (top dose mostly 38.3 µM), without a hit: at the highest dose activity change, negative = inhibition, most hits filed as inhibitors; 410,000 compounds, 1.6% hits; note: potency is the fitted concentration of half-maximal effect; % is set by controls: 0 for no effect and ±100 for the full control effect; nearly all actives have a fitted effect of over 55% in size
Target sequence (P43220 whole entry, looked up): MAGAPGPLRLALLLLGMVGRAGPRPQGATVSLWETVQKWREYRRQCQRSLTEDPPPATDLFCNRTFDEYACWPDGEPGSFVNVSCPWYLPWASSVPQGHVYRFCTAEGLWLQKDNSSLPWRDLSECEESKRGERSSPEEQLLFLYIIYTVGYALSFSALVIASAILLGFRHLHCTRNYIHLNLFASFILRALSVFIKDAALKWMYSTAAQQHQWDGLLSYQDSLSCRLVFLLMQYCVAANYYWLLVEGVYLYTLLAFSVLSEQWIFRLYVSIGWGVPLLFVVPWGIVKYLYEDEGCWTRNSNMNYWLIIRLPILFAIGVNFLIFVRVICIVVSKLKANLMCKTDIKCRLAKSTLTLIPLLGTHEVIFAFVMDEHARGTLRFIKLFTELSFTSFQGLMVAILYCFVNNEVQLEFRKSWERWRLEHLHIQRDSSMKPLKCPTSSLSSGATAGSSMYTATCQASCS
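Assay principle: reduced luminescence from a cAMP-responsive reporter in HEK293 cells co-expressing a constitutively active GLP-1R. Conditions: 24 hr compound incubation, 37 deg C, 5% CO2.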
DRD3 agonist: agonists of human D3 dopamine receptor | P35462 | D3R DiscoveRx beta-arrestin cells, luminescence, 90 min | max activation, % | 410,000 compounds, 0.58% hits | AID 652048; in the data active = max activation above about 30%; note: 0% is about no effect
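Agonist mode: compounds and dopamine controls were applied to plated cells for 90 min at 37 degrees C after an overnight attachment at 1500 cells/well. Luminescent read-out followed 30 - 60 minutes at room temperature with DiscoveRx detection reagent.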
GLP-1R agonist: activates the human GLP-1 receptor. P43220. HEK293 GLP-1R CRE-luciferase, luminescence, 4-6 h; cells express a hypersensitive GLP-1R form. Potency, µM (titrated, usually from 45.6 µM), for inactives: at the top dose activation, hits mostly activators. 380,000 compounds, 0.007% hits. AID 624172; note: potency is the fitted concentration of half-maximal effect; % of control where 0% means no effect
D3 antag: D3 dopamine receptor (human) antagonism; P35462; max response, negative = inhibition, %; D3R cells, DiscoveRx beta-arrestin luminescence, antagonist mode; active compounds read low; 360,000 compounds, 2.5% hits; in the data active = max response below about -50%; inconclusive = no clear call, values can overlap the other calls; note: % is set by controls: 0 for no effect and ±100 for the full control effect
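Cells plated overnight at 1500 cells/well, then exposed to library compounds with dopamine controls for 90 minutes at 37 degrees C. DiscoveRx reagent added for 30–60 minutes at room temperature; luminescence read, quantitative HTS format.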
An asterisk follows results filed as active; ? = inconclusive; / = no result shown; [ ] = another dose, or the depositor's remark. Unless noted, calls come from the whole dose curve; as a rule, active = well fitted curve in the direction sought with a large enough effect; inconclusive = small, poorly fitted or top-dose-only effect, or another doubt; inactive = no such curve, though single readings can be large; an effect the other way counts as inactive or inconclusive.

SMILES	GLP-1R inv ag	DRD3 agonist	GLP-1R agonist	D3 antag
Cc1nn(S(=O)(=O)c2ccc(C(C)C)cc2)c(C)c1S(=O)(=O)N1CCCCCC1	5%	4	-3%	/
COC(=O)C=CC(=NNc1ccccc1)c1ccccc1	7.9µM*	10	?	4
CCN(CC)c1ccc(C(=O)NC(=S)N2CCN(Cc3ccc4c(c3)OCO4)CC2)cc1	10µM*	-8	7%	?
Cc1cc(Cl)ccc1NS(=O)(=O)c1c(C(=O)N2CCC(C)CC2)c(C)n(C)c1C	1%	2	/	/
CCN(CC)C(=O)C1CCN(S(=O)(=O)c2c(C)noc2/C=C/c2cccc(C)c2)CC1	10µM*	-3	9%	-14
CCc1ccc(N2C(=O)CS(=O)(=O)C23C(=O)N(Cc2ccccc2F)c2ccccc23)cc1 (configuration not stated)	-27%	-3	-8%	/
COc1ccc(-c2nc3c4ccccc4n(CC(=O)N4CCN(c5ccccc5OC)CC4)c(=O)n3n2)cc1	2%	0	/	/
COc1ccc(CC(C)N2CCN(Cc3ccccc3)CC2)cc1OC (configuration not stated)	0%	-17	-4%	-15
COc1ccc(CCC(=O)OCC(=O)c2c(N)n(CC(C)C)c(=O)n(C)c2=O)cc1	?	2	-2%	22
O=C(CSC1CCCCC1)N1CCN(c2ccccc2)CC1	?	1	2%	-12
COc1ccc(OC)c(NC(=O)c2oc(=O)c3ccccc3c2-c2ccccc2)c1	23%	3	/	/
CSc1nc(Cl)c(Cc2ccc(OC(C)C)cc2)c(N2CCOCC2)n1	13µM*	-5	8%	-14
O=C1NC[C@@H](Cc2cccc3ccccc23)N(CC2(c3ccccc3)CC2)C1=O	11µM*	6	-3%	46
NCCOc1ccccc1Cc1ccccc1	?	-12	-11%	-64*
Cn1c(-c2ccccc2)cc2onc(-c3ccccc3)c2c1=O	?	0	-6%	-69*
CCCCCCCCCCCCCCCCCC(=O)OCCO	/	-10	6%	/
Cc1c(C(N)=O)nnn1-c1ccc(Br)cc1	10%	3	/	/
O=c1cc2c(nn1Cc1ccccc1Cl)-c1ccccc1CC2	10µM*	-2	?	14
CCOc1ccc(/C=C/c2nc3ccccc3n2S(=O)(=O)c2cccc(Cl)c2)cc1	?	6	/	/
COc1ccc(C(=O)NCC(c2ccc(Cl)cc2)N2CCCCC2)cc1 (configuration not stated)	?	-17	/	/
Cc1cc(NC(=O)CSc2nc3cc(Cl)ccc3o2)no1	2.5µM*	5	5%	8
Nc1nonc1-c1nc2ccccc2n1Cc1ccc(Br)cc1	13%	8	/	/
Cn1c(CN2CCCC2)nc2cc(NC(=O)COc3ccc(Cl)cc3)ccc21	0%	-30	1%	-69*
CCC1C(=NO)C(CC)C(c2ccccc2)NC1c1ccccc1 (configuration not stated)	3.5µM*	23	0%	13
CCN1CCN(CC(=O)Nc2ccc(S(=O)(=O)N3C(C)CCCC3C)cc2)CC1 (configuration not stated)	11µM*	-4	12%	-4
SMILES	GLP-1R inv ag	DRD3 agonist	GLP-1R agonist	D3 antag
COc1cc(OC)c(OC)cc1CN1CCc2nc(N3CCN(c4ccccc4F)CC3)ncc2C1	-7%	-10	/	/
Cc1ccc(-n2nc3c(N4CCC(C(=O)N(C)Cc5ccccc5)CC4)nnc(C)c3c2C)cc1	3%	-10	/	/
O=C(NC12CC3CC(CC(C3)C1)C2)N1CCN(c2nc(-c3ccccc3)cs2)CC1	3.2µM*	8	-10%	23
CCN1CCC(N2CCN(c3ccc(F)cc3)CC2)CC1	-21%	2	-3%	11
CCCCN1CC(COCc2ccccc2)Oc2cccc(Oc3ccc(C)cc3)c2S1(=O)=O (configuration not stated)	7.9µM*	-12	5%	-21
CC1(C)Cc2c(sc(NC(=O)c3ccc(C(=O)c4ccccc4)cc3)c2C(N)=O)C(C)(C)N1	?	-11	-5%	-50*
Cc1cccn2c(=O)c3cc(C(=O)NCc4ccco4)c(=N)n(CCc4ccccc4)c3nc12	32%	10	16%	-11
OCC1(Cc2ccc(F)cc2F)CCCN(Cc2ccc(Cl)cc2)C1 (configuration not stated)	?	-21	-1%	-83*
Cc1ccc(-c2nc(SCC(=O)Nc3cc(S(=O)(=O)N4CCCCC4)ccc3Cl)n[nH]2)cc1	10µM*	6	14%	9
CCCCn1cc(S(=O)(=O)c2ccc(C)c(C)c2)c(=O)c2cc(F)c(N3CCN(C)CC3)cc21	6%	-9	/	/
CC(C)(C)c1nnc(NS(=O)(=O)c2ccccc2)s1	/	-13	-2%	/
O=C(NCCCN1CCc2ccccc2C1)C1CCN(S(=O)(=O)N2CCCC2)CC1	0%	-28	-1%	-80*
COC(Cn1c2c(c3cc(C)ccc31)CCCC2NCc1ccccc1)OC (configuration not stated)	?	-19	-4%	-76*
COc1ccc(C(=O)c2c(C)c3ccccc3n2CC(O)CNC(C)C)cc1 (configuration not stated)	2.2µM*	-7	-2%	-17
COC(=O)C1=C[C@@H](C(=O)OC)C2C3=C(C(=O)C24CCCCC4)[C@H](C)n2c(=O)n(-c4ccccc4)c(=O)n2[C@@H]3C1 (some centres not stated)	2%	35*	-1%	28
O=C(/C(=C/c1ccc(Cl)cc1)c1nc2ccccc2[nH]1)c1cccs1	4.5µM*	-14	-8%	-65*
N#CC1(c2ccccc2)CCC(NCCc2ccccc2)CC1 (configuration not stated)	?	-18	-6%	-54*
Cc1nn(C(C)(C)C)c(OC(=O)c2ccc3c(c2)OCO3)c1S(=O)(=O)c1ccccc1	10µM*	6	-6%	?
COc1ccc(-n2c(C)cc(C(=O)CN3C(=O)NC4(CCCc5sccc54)C3=O)c2C)cc1 (configuration not stated)	13µM*	-2	4%	-2
CCOP(=O)(OCC)C(Nc1ccccc1)c1ccccc1C(F)(F)F (configuration not stated)	?	-3	10%	-10
COc1ccc(N(CC(=O)NC2CC3CCC2C3)S(=O)(=O)c2ccc(C)cc2)cc1 (configuration not stated)	10µM*	-8	0%	-29
COc1ccc2nc(N(Cc3cccnc3)C(=O)CCc3ccccc3)sc2c1	?	-1	/	/
CCC1=Nc2cc(C(=O)NCc3ccc(C)cc3)ccc2Sc2ccc(C)cc21	7.1µM*	-13	/	/
